Measured values taken from PubChem BioAssay (EPA / NIEHS).
Inconclusive results are not listed. Activity calls are given as the source filed them. Rule for the calls: active = hit-call score of the fitted dose curve at least 0.9, where 1 is the maximum; inconclusive = response in the unintended direction; inactive = score below 0.9.

These compounds were tested against Cellular tumor antigen p53 (Homo sapiens) (UniProt P04637) (assay: TOX21_p53_BLA_p2_ratio: Tox21 HCT-116 p53 Agonism Beta-lactamase Assay, Ratio, Phase 2 (AID 2283592)).
Chain of Cellular tumor antigen p53 (Homo sapiens) (P04637 whole entry, looked up): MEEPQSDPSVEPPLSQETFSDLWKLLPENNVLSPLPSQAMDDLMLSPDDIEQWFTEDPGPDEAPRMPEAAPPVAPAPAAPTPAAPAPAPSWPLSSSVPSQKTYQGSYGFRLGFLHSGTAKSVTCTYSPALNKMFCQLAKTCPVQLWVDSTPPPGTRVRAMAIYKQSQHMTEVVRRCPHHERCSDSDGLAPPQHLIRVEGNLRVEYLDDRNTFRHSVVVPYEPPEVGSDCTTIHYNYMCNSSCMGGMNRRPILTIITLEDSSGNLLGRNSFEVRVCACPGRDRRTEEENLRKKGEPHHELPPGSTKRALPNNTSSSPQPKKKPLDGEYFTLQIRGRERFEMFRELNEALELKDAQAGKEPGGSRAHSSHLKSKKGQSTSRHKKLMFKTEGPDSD
Procedure, shortened: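 Read-out is the blue/green (460/530 nm, 405 nm excitation) ratio after 2 h CCF4-AM loading, fitted as gain versus DMSO. Compounds, pinned at 217-fold dilution from DMSO stocks, stayed 16 h on HCT-116 beta-lactamase reporter cells seeded 5 h earlier.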

SMILES | outcome
Cc1cnc(C)c(C)n1 | inactive
CCOC(=O)CC(=O)C(=O)OCC | inactive
COc1ccc(/C=C/c2cc(OC)cc(=O)o2)cc1 | inactive
C=Cc1ccccn1 | inactive
Cc1ccc(O)c(N)c1 | inactive
S=C(SSSSSSC(=S)N1CCCCC1)N1CCCCC1 | inactive
CC(C)c1ncc([N+](=O)[O-])n1C | inactive
CC(=O)NC[C@H]1CN(c2ccc(N3CCOCC3)c(F)c2)C(=O)O1 | inactive
C[C@]12CC[C@@H]3c4ccc(OC(=O)c5ccccc5)cc4CC[C@H]3[C@@H]1CC[C@@H]2O | inactive
CN(CCOc1ccc(NS(C)(=O)=O)cc1)CCc1ccc(NS(C)(=O)=O)cc1 | inactive
Nc1ccc(N=Nc2ccc(N)cc2)cc1 | inactive
O=C(O)[C@H](O)c1ccccc1 | inactive
COc1ccc(-c2cc(C(F)F)nn2-c2ccc(S(N)(=O)=O)cc2)cc1F | inactive
CN(C)CCN(Cc1ccccc1)c1ccccn1 | inactive
NC(=O)CC[C@@H]1NC(=O)[C@H](Cc2ccccc2)NC(=O)[C@H](Cc2ccc(O)cc2)NC(=O)[C@@H](N)CSSC[C@@H](C(=O)N2CCC[C@H]2C(=O)N[C@@H](CCCN=C(N)N)C(=O)NCC(N)=O)NC(=O)[C@H](CC(N)=O)NC1=O | inactive
C[Si](Cl)(c1ccccc1)c1ccccc1 | inactive
CN1CCOC(c2ccccc2)c2ccccc2C1 (stereo not drawn) | inactive
CCOc1ccc(S(=O)(=O)O)c2cccnc12 | inactive
CC1CCCC(=O)C1=O (stereo not drawn) | inactive

SMILES | outcome
CC(C)OC(=O)C(C(=O)OC(C)C)=C1SC=CS1 | inactive
C=CC(=O)[O-].C=CC(=O)[O-].[Zn+2] | inactive
O=C(O)CP(=O)(O)O | inactive
CC(C)(C)C(=O)OCC(=O)[C@H]1CC[C@H]2[C@@H]3CCC4=CC(=O)CC[C@]4(C)[C@H]3CC[C@]12C | inactive
NS(=O)(=O)c1cc(-c2nn[nH]n2)c(NCc2cccs2)cc1Cl | inactive
CCCCCC(N)=O | inactive
OCl | inactive
C1CCCNCCC1 | inactive
CCN(C)C(=O)Oc1cccc([C@H](C)N(C)C)c1 | inactive
Cc1cc(=O)c(C(=O)N[C@@H](C(=O)N[C@@H]2C(=O)N3C(C(=O)O)=C(CSc4nnnn4C)CS[C@H]23)c2ccc(O)cc2)c[nH]1 | inactive
CCCc1nc2c(C)cc(-c3nc4ccccc4n3C)cc2n1Cc1ccc(-c2ccccc2C(=O)O)cc1 | inactive
CO[C@@]1(NC(=O)C2SC(=C(C(N)=O)C(=O)O)S2)C(=O)N2C(C(=O)O)=C(CSc3nnnn3C)CS[C@@H]21 (stereo partly drawn) | inactive
O=[N+]([O-])c1ccc(Oc2ccc([N+](=O)[O-])cc2)cc1 | inactive
CCOC(=O)CCC(=O)O[C@H]1[C@H](O[C@@H]2[C@@H](C)[C@H](O[C@H]3C[C@@](C)(OC)[C@@H](O)[C@H](C)O3)[C@@H](C)C(=O)O[C@H](CC)[C@@](C)(O)[C@H](O)[C@@H](C)C(=O)[C@H](C)C[C@@]2(C)O)O[C@H](C)C[C@@H]1N(C)C | inactive
C=CC[N@@+]12CC[C@@]34c5ccccc5N5/C=C6/[C@H]7C[C@H]8[C@@]9(CC[N@@+]8(CC=C)C/C7=C/CO)c7ccccc7N(/C=C(/[C@@H](C[C@@H]31)/C(=C\CO)C2)[C@H]54)[C@@H]69 | inactive
CN1CCc2c(c3ccccc3n2Cc2ccccc2)C1 | inactive
CC(C)NC[C@@H](O)COc1cccc2ccccc12 | inactive
CC(=O)c1ccc(Cl)c(Cl)c1Cl | inactive
CC1(C)Cc2cccc(N)c2O1 | inactive
